For assay [1], the target named is Vascular endothelial growth factor receptor 3 (Homo sapiens) (UniProt P35916). The conditions noted are these: at 10 µM.
The target of assay [2] is Macrophage colony-stimulating factor 1 receptor (Homo sapiens) (UniProt P07333). To be noted: at 1 µM.
For assay [3] the target is unchanged. The conditions noted are these: at 10 µM.
In assay [4] the target is Tyrosine-protein kinase Fyn (Homo sapiens) (UniProt P06241). The conditions noted are these: at 1 µM.
Assay [5] shares this target. To be noted: at 10 µM.
Assay [6] concerns the target T1, Mitogen-activated protein kinase kinase kinase kinase 2 (Homo sapiens) (UniProt Q12851).
T1 sequence (whole entry): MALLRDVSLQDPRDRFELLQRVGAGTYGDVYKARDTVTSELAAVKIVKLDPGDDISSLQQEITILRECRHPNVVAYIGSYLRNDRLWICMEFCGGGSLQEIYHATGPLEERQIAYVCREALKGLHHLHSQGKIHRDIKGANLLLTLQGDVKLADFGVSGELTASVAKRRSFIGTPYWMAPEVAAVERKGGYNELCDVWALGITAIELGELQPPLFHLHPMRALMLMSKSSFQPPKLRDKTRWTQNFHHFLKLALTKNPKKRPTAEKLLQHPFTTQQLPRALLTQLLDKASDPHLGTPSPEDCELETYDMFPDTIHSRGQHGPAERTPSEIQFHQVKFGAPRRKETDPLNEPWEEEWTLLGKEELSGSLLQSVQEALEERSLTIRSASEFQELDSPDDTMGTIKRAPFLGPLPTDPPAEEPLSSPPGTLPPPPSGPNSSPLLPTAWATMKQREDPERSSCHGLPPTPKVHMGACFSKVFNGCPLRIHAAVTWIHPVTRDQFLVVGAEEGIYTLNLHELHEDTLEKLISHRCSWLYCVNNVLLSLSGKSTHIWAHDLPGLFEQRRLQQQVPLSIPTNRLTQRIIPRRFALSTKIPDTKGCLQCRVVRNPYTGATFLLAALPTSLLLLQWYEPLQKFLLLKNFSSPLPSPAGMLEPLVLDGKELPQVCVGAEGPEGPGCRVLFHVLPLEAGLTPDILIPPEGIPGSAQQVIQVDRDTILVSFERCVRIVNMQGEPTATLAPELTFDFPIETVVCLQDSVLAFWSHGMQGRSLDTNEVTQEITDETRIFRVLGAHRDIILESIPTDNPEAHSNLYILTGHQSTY
To be noted: at 1 µM.

Assay [7] addresses T1, Mitogen-activated protein kinase kinase kinase kinase 2 (Homo sapiens). To be noted: at 10 µM.
Assay [8] concerns the target G protein-coupled receptor kinase 5 (Homo sapiens) (UniProt P34947). The conditions noted are these: at 10 µM.
The target of assay [9] is G protein-coupled receptor kinase 6 (Homo sapiens) (UniProt P43250). The conditions noted are these: at 10 µM.
Assay [10] has as its target T2, Rhodopsin kinase GRK7 (Homo sapiens) (UniProt Q8WTQ7).
T2 sequence (whole entry): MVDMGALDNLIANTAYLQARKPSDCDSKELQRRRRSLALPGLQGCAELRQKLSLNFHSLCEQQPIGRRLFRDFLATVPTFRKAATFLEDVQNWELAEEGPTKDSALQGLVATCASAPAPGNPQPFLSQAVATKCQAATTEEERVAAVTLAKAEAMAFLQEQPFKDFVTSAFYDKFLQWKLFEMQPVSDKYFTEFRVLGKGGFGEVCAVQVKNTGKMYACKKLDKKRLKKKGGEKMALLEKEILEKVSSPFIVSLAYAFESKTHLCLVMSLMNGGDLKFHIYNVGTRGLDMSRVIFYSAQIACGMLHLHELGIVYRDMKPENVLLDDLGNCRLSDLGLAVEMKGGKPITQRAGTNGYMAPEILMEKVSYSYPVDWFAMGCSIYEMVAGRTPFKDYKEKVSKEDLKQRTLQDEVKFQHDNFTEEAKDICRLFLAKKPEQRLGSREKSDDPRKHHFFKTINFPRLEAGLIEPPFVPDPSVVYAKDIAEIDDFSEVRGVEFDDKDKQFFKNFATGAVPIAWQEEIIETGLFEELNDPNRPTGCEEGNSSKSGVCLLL
To be noted: at 1 µM.

Assay [11] deals with T2, Rhodopsin kinase GRK7 (Homo sapiens). To be noted: at 10 µM.
The target in assay [12] is Glycogen synthase kinase-3 alpha (Homo sapiens) (UniProt P49840). The conditions noted are these: at 10 µM.
Sequence of Glycogen synthase kinase-3 alpha (Homo sapiens) (P49840 2-483 limits assumed): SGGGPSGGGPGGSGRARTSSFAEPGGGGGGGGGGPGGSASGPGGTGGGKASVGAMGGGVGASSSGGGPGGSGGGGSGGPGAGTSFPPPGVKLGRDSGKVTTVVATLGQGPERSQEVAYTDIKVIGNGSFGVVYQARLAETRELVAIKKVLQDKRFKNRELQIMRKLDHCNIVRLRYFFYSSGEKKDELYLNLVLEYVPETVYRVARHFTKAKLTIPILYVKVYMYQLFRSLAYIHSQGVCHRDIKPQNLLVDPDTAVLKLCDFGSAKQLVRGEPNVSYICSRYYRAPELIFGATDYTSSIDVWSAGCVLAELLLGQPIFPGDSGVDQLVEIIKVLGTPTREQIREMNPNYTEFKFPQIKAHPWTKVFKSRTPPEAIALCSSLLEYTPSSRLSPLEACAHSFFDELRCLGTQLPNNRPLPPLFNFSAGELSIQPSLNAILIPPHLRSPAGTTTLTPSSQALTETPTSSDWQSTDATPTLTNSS
Assay [13] addresses Glycogen synthase kinase-3 beta (Homo sapiens) (UniProt P49841). The conditions noted are these: at 1 µM.
The target is the same in assay [14]. The conditions noted are these: at 10 µM.
The target of assay [15] is Homeodomain-interacting protein kinase 1 (Homo sapiens) (UniProt Q86Z02). The conditions noted are these: at 1 µM.
Assay [16] has the same target. To be noted: at 10 µM.
Assay [17] deals with Homeodomain-interacting protein kinase 2 (Homo sapiens) (UniProt Q9H2X6). The conditions noted are these: at 1 µM.
Sequence of Homeodomain-interacting protein kinase 2 (Homo sapiens) (Q9H2X6 whole entry, looked up): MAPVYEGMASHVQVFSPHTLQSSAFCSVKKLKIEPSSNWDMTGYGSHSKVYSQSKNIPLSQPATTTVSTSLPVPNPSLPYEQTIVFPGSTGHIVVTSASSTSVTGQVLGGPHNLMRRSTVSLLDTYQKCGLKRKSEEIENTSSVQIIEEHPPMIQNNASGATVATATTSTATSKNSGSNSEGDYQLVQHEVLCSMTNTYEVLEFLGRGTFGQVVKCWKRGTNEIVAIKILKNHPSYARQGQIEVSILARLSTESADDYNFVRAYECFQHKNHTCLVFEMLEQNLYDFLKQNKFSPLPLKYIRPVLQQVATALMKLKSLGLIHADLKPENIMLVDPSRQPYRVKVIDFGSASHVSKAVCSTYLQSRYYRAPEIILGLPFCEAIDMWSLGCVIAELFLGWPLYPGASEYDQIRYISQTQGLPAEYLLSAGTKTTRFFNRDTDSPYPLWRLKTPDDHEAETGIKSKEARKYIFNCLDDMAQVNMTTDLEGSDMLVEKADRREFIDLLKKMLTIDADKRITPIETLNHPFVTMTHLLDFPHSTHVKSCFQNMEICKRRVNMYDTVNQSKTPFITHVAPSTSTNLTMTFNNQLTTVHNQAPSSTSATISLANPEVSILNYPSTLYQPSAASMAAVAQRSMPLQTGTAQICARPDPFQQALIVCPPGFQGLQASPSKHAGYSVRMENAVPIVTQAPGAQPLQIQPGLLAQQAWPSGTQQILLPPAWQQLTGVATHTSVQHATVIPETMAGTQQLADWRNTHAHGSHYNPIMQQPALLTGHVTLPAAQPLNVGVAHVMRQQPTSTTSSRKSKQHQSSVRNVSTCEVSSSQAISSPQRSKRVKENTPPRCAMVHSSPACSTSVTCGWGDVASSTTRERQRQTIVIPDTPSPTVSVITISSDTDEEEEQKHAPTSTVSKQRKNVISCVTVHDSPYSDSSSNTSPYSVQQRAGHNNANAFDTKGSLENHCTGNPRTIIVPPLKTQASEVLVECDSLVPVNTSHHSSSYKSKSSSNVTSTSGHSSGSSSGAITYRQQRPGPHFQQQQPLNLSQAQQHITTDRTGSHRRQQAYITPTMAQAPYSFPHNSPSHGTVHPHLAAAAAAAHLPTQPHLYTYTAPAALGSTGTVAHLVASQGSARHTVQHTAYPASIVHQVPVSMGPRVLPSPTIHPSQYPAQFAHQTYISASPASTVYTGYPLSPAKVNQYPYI
Assay [18] has the same target. To be noted: at 10 µM.
In assay [19] the target is Homeodomain-interacting protein kinase 3 (Homo sapiens) (UniProt Q9H422). The conditions noted are these: at 1 µM.
Assay [20] deals with Glycogen synthase kinase-3 alpha (Homo sapiens) (UniProt P49840). To be noted: at 1 µM.

Sequence of Glycogen synthase kinase-3 beta (Homo sapiens) (P49841 whole entry, looked up): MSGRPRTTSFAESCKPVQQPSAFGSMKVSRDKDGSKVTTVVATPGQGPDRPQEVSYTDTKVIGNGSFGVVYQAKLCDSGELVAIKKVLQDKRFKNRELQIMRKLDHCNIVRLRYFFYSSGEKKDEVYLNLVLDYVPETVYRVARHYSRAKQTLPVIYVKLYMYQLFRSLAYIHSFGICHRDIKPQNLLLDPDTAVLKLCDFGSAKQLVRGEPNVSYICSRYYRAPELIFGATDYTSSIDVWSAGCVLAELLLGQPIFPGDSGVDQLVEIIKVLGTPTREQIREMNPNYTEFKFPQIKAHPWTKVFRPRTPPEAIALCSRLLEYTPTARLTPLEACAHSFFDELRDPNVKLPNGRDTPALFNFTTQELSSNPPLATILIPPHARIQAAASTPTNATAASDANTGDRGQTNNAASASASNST
Sequence of G protein-coupled receptor kinase 5 (Homo sapiens) (P34947 whole entry, looked up): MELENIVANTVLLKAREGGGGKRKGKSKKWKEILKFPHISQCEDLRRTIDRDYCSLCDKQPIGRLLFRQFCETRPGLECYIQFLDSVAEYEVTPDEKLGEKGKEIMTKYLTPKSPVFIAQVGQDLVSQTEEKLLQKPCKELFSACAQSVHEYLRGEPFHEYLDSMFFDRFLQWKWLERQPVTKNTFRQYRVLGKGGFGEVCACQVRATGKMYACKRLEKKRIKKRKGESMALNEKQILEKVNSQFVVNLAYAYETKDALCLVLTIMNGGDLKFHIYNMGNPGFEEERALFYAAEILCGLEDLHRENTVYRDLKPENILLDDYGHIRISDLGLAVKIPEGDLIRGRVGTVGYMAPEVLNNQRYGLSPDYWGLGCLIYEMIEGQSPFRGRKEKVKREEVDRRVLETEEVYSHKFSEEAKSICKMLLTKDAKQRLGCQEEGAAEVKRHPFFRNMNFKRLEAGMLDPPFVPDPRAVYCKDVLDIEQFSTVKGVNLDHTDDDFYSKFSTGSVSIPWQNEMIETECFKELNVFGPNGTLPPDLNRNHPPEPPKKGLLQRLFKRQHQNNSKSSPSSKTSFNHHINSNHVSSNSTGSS
Sequence of Vascular endothelial growth factor receptor 3 (Homo sapiens) (P35916 whole entry): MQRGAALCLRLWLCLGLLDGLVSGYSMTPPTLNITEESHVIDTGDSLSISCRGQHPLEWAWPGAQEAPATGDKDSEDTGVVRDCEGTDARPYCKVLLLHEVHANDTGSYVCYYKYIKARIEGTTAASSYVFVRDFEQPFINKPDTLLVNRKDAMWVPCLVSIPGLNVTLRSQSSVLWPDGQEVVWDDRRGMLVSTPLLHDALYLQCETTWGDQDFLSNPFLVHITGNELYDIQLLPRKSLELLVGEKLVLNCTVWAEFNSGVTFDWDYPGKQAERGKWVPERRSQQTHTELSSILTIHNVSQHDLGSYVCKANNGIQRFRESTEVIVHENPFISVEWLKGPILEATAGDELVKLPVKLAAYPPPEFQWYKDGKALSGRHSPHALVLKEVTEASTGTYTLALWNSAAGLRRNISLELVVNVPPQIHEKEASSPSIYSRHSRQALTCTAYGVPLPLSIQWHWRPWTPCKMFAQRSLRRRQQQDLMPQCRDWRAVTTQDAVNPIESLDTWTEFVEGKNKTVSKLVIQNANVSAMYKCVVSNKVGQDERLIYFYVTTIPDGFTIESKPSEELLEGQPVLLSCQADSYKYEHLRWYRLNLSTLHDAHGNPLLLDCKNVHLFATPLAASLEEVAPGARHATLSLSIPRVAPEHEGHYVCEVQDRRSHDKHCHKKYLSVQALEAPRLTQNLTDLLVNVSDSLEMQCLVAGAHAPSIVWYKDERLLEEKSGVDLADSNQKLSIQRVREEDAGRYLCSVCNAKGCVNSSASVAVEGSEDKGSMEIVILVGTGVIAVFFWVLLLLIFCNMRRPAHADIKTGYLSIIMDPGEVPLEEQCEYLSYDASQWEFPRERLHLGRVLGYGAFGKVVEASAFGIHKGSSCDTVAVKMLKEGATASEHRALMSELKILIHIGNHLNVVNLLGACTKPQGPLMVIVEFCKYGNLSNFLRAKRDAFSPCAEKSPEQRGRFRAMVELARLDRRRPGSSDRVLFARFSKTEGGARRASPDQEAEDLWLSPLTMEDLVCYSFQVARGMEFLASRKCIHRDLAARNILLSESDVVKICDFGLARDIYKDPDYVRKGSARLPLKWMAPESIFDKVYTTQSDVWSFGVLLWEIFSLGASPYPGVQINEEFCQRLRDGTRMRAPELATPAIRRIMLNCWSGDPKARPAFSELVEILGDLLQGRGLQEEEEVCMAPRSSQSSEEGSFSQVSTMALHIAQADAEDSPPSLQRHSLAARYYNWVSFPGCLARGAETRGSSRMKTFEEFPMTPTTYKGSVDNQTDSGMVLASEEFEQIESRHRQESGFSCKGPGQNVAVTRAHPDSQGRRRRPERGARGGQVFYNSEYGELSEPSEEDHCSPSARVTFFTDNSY
Sequence of Tyrosine-protein kinase Fyn (Homo sapiens) (P06241 2-537 limits assumed): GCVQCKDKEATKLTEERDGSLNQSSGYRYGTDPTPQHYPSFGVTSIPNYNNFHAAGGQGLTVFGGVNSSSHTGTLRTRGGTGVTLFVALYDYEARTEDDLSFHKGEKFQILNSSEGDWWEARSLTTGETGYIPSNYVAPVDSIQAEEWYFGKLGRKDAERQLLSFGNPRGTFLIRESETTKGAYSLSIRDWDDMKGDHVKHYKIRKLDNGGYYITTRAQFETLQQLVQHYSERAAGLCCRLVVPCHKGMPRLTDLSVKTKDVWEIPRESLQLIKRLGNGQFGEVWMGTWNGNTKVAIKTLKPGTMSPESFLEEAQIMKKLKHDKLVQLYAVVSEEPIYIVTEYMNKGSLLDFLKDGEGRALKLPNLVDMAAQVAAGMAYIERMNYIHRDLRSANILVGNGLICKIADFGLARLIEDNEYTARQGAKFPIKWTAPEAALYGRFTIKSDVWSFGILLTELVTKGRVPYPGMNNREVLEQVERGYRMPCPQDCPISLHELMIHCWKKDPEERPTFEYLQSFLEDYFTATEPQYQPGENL

Regarding `O=c1cc(N2CCOCC2)oc2c1ccc1ccccc12`, the residual activity in assay [1] was 92%; in assay [2], 111%; in assay [3], 102%; in assay [4], 83%; in assay [5], 102%; in assay [6], 91%. The residual activity is 86% in [7]; 96% in assay [8]; 92% in assay [9]; 98% in [10]; 87% in [11]; 80% in assay [12]. In addition, the residual activity is 101% in [13]; 73% in assay [14]; 90% in assay [15]; 50% in [16]; 70% in [17]; 22% in [18]. Further, the residual activity in assay [19] was 71%.
For the compound `O=C1Cc2c([nH]c3ccc(Br)cc23)-c2ccccc2N1`, the residual activity in [1] is 22%; in assay [2], 49%; in assay [3], 23%; in assay [4] it was 31%; in assay [5], 11%; in [6] it was 6%. Besides, the residual activity was -1% in assay [7]; 96% in assay [8]; 8% in assay [13]; 7% in [14]; 90% in assay [16]; 98% in assay [17]. Also, in assay [18], the residual activity was 64%.
As to `O=C1NC(=O)c2c1c1c3ccccc3[nH]c1n1cncc21`, the residual activity in assay [1] turned out to be 2%; in assay [2], 26%; in [3], 23%; in assay [4] it was 51%; in assay [5], 42%; in assay [6] it was 58%. The residual activity was found to be 53% in assay [7]; 70% in [8]; 75% in assay [9]; 84% in assay [10]; 76% in [11]; 7% in assay [20]. The residual activity in [12] turned out to be 4%; in [13], 26%; in assay [14] it was 29%; in [15], 77%; in assay [16], 58%; in assay [17], 30%. Moreover, the figures for the residual activity in assay [18] and in assay [19] were 13% and 61%, respectively.
As for `O=C(c1cc2cc(O)ccc2[nH]1)c1cc2cc(O)ccc2[nH]1`, the residual activity in assay [1] is 1%; in assay [2], 54%; in assay [3], 10%; in [4], 7%; in assay [5], 1%; in assay [6], 24%. Besides, the residual activity was determined as 4% in assay [7]; 82% in assay [8]; 78% in assay [9]; 75% in assay [10]; 54% in assay [11]; 26% in assay [12]. The residual activity came out at 59% in assay [13]; 20% in [14]; 83% in assay [17]; 28% in assay [18]; 76% in assay [19].
As for `O=C1NC(=O)C(c2cn(CCCO)c3ncccc23)=C1c1cnccn1`, the residual activity in assay [1] worked out at 30%; in assay [2], 54%; in assay [3] it was 49%; in [4], 69%; in assay [5], 87%; in assay [6], 86%. Further, the residual activity in assay [7] turned out to be 79%; in assay [8], 93%; in assay [20], 6%; in [12], 3%; in [13], 34%; in assay [14], 10%. Also, the residual activity is 93% in assay [15], 93% in assay [16], 56% in [17] and 52% in assay [18].
For the compound `Nc1ncnc2[nH]nc(Nc3ccc(F)cc3)c12`, the residual activity turned out to be 41% in assay [1]; 69% in [2]; 27% in assay [3]; 54% in [4]; 17% in [5]; 98% in assay [6]. In addition, the residual activity in assay [7] came out at 49%; in assay [8], 97%; in assay [9], 97%; in assay [10], 110%; in assay [20], 98%; in assay [12], 90%. For the same compound, the residual activity in assay [13] amounted to 100%; in assay [14] it was 93%; in [15], 108%; in assay [16] it was 96%; in [17], 100%; in assay [18], 92%.
With `Cc1cc(C)c(/C=C2\C(=O)Nc3ccccc32)[nH]1`, the residual activity in [1] turned out to be 0%; in assay [2] it was 2%; in [3], 0%; in assay [4], 75%; in assay [5], 19%; in assay [6], 57%. For the same compound, the residual activity in [7] came to 11%; in [10], 74%; in assay [11] it was 60%; in [20], 106%; in assay [12], 124%; in assay [17], 80%. For the same compound, in [18], the residual activity came out at 39%.
Consider `O=C(O)/C=C/c1cc(Br)c(Br)c(Br)c1Br`, for which the residual activity was found to be 27% in assay [1]; 79% in [2]; 62% in [3]; 89% in [4]; 88% in assay [5]; 100% in assay [6]. Further, the residual activity turned out to be 72% in [7]; 91% in assay [8]; 84% in assay [9]; 105% in [10]; 95% in assay [11]; 93% in assay [20]. The residual activity in assay [12] was found to be 51%; in assay [13] it was 125%; in assay [14] it was 106%; in [15], 93%; in assay [16], 53%; in assay [17] it was 83%. Further, the residual activity in assay [18] amounted to 27%; in assay [19], 94%.
For `Cn1sc(=O)n(Cc2ccccc2)c1=O`, the residual activity in assay [1] amounted to 79%; in [2], 91%; in assay [3], 80%; in assay [4], 99%; in assay [5], 96%; in assay [6], 88%. Further, the residual activity in assay [7] was 81%; in [8], 85%; in assay [9], 80%; in [10] it was 89%; in assay [11], 77%; in assay [17], 94%. The residual activity in assay [18] was found to be 94%.
Consider `O=C1Nc2ccc(Cl)cc2/C1=C/c1cc(Cl)c(O)c(Cl)c1`, for which the residual activity was 1% in assay [1]; 7% in [2]; 1% in assay [3]; 67% in assay [4]; 25% in assay [5]; 46% in assay [6]. The residual activity in [7] was 14%; in assay [9], 82%; in assay [10] it was 91%; in assay [11], 79%; in [20], 75%; in [12], 30%. Besides, the residual activity in assay [13] was 84%; in [14], 44%; in [15], 93%; in assay [16], 88%; in [17] it was 76%; in assay [18] it was 22%. In addition, the residual activity in [19] was 79%.
For `O=C1C(Cl)=C(N2C(=O)CCC2=O)C(=O)c2ccccc21`, the residual activity in assay [1] was found to be 80%; in assay [2], 73%; in assay [3] it was 65%; in assay [4], 76%; in assay [5], 75%; in [6] it was 90%. Besides, the residual activity was found to be 89% in assay [7]; 94% in [8]; 91% in assay [9]; 99% in [10]; 90% in [11]; 120% in assay [13]. The residual activity in assay [14] was found to be 93%; in [16], 89%; in assay [17], 102%; in assay [18] it was 92%; in assay [19], 93%.
Turning to `Nc1nc(Nc2ccc(S(N)(=O)=O)cc2)nn1C(=O)c1c(F)cccc1F`, the residual activity turned out to be 0% in assay [1]; 30% in assay [2]; 7% in assay [3]; 51% in assay [4]; 10% in assay [5]; 33% in assay [6]. Besides, the residual activity came to 6% in assay [7]; 24% in assay [8]; 55% in assay [10]; 6% in assay [11]; 11% in assay [20]; 4% in assay [12]. In addition, the residual activity was determined as 23% in [13]; 3% in assay [14]; 75% in [15]; 18% in assay [16]; 48% in [17]; 6% in assay [18].

(Values after ChEMBL document CHEMBL2218924, “A broad activity screen in support of a chemogenomic map for kinase signalling research and drug discovery” (Biochem J, 2013).)
